In PubChem BioAssay (NCI):
Compounds without any hit were thinned out: in the full panel of roughly 83,000, 20% have a hit.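 96-well plates, one dose, 48 hours. Percent growth reported; active if below 10.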 A number with no mark means an inactive call. The source made the active and inactive calls.

How the values were obtained:
Assay in all cases: NCI-60 one-dose screen, 48 h (100 = growth as untreated, 0 = no growth, -100 = all killed)
Conditions in all cases: 10 µM unless noted
[1] = tested on: T-47D breast
[2] = tested on: BT-549 breast
[3] = tested on: MDA-MB-435 melanoma
[4] = tested on: SW-620 colon
[5] = tested on: MCF7 breast
[6] = tested on: HCT-116 colon
[7] = tested on: HCC-2998 colon
[8] = tested on: KM12 colon

`COc1ccc(C2=NN(C(C)=O)C(c3cn(-c4ccccc4)nc3-c3ccc(Cl)cc3)C2)cc1` (stereo not given) was tested, and the growth [1] was 7.93% (active), the growth [2] was 48.4% and the growth [3] was 34.2%. For the same compound, the growth [4] was 17.3%, the growth [5] was 21.8% and the growth [6] was -11.6% (active). For the same compound, the growth [7] was 36.3% and the growth [8] was 29.6%.
For `CC1C=CC(OC(=O)C(C)(O)CCC(O)(C(=O)OC2CC(O)C(C(C)C)CC2(C)O)C(C)C)(C(C)C)CC1` (stereo not given), the growth [1] was -47.1% [4.63 µM] (active), the growth [2] was -81% [4.63 µM] (active) and the growth [3] was -92% [4.63 µM] (active). The growth [4] was -67.8% [4.63 µM] (active), the growth [5] was -67.6% [4.63 µM] (active) and the growth [6] was -40% [4.63 µM] (active). The growth [7] was -72.8% [4.63 µM] (active) and the growth [8] was -77.4% [4.63 µM] (active).
Compound `CCCCCCCC/C=C\CCCCCCCCOc1ccc(CC(=O)NCC[N+]2(C)CCOCC2)cc1` has a growth [1] of 84.2%, a growth [2] of 78.1% and a growth [3] of 89.1%. For the same compound, the growth [4] was 81.2%, the growth [5] was 81.7% and the growth [6] was 73.8%. For the same compound, the growth [7] was 56.2% and the growth [8] was 51.3%.
For `N#CSc1c[nH]c2cccc(/C=C/C(=O)/C=C(O)/C=C/c3cccc4[nH]cc(SC#N)c34)c12`, the growth [1] was -10.5% (active), the growth [2] was -23.7% (active) and the growth [3] was -83.8% (active). For the same compound, the growth [4] was -43% (active), the growth [5] was -41.6% (active) and the growth [6] was -92% (active). For the same compound, the growth [7] was -57.8% (active) and the growth [8] was -16.9% (active).
With `CC1=CCC(OC(=O)C(C)(C)CC(O)(C(C)O)C(O)C2(C)C=CC(Cc3ccc(C(C)C)cc3)(C(C)C)CC2)(C(C)C)CC1` (stereo not given) the growth [1] was 98.9%, the growth [2] was 109% and the growth [3] was 94.1%. The growth [4] was 92.6%, the growth [5] was 102% and the growth [6] was 93.7%. For the same compound, the growth [7] was 103% and the growth [8] was 105%.
For `N#Cc1c(-c2ccccc2)nc(SCC(O)CN2CCOCC2)nc1N1CCOCC1` (stereo not given), the growth [1] was 26%, the growth [2] was 29.5% and the growth [3] was 53%. The growth [4] was 78.6%, the growth [5] was 4.99% (active) and the growth [6] was 57.5%. The growth [7] was 72.9% and the growth [8] was 69.1%.
`COc1ccccc1C(=O)Nc1cccc(NC(=O)c2ccoc2C)c1` was tested, and the growth [1] was 45.1%, the growth [2] was 44% and the growth [3] was -15.8% (active). For the same compound, the growth [4] was 28.2%, the growth [5] was 24.6% and the growth [6] was 15.3%. The growth [7] was 67.2% and the growth [8] was 21.1%.
Compound `Cc1cccc2c1C[C@@]1(C2=O)C(c2ccc(C(C)(C)C)cc2)=NOS1=O` (stereo not given in full) has a growth [1] of 70.2%, a growth [2] of 104% and a growth [3] of 109%. For the same compound, the growth [4] was 100%, the growth [5] was 66.2% and the growth [6] was 91.6%. For the same compound, the growth [7] was 109% and the growth [8] was 91.9%.
`CCNC(=O)Oc1ccc(/C(=C(/CC)Cc2ccccc2)c2ccc(OCCN3CCCC3)cc2)cc1` was tested, and the growth [1] was 68.3%, the growth [2] was 100% and the growth [3] was 102%. It also gave a growth [4] of 99.6%, a growth [5] of 35.9% and a growth [6] of 72.1%. It also gave a growth [7] of 91.3% and a growth [8] of 98%.
In the case of `O=C(CN1CCN(c2cc3c(cc2F)c(=O)c(C(=O)O)cn3C2CC2)CC1)N/N=C/c1ccco1`, the growth [1] is reported as 86.8%, the growth [2] is reported as 95.2% and the growth [3] is reported as 102%. For the same compound, the growth [4] was 99.6%, the growth [5] was 87.1% and the growth [6] was 97.1%. The growth [7] was 107% and the growth [8] was 102%.
In the case of `COc1ccc(C2=CC(c3cc(OC)c(OC)c(OC)c3)n3ncnc3N2)cc1` (stereo not given), the growth [1] is reported as 62.9%, the growth [2] is reported as 4.42% (active) and the growth [3] is reported as -21.9% (active). For the same compound, the growth [4] was 21.5%, the growth [5] was 15% and the growth [6] was 0.658% (active). For the same compound, the growth [7] was 26.5% and the growth [8] was 6% (active).
For `CNC(=O)c1cc(Oc2cccc3nc(NC(=O)Nc4cc(C(F)(F)F)ccc4Cl)ccc23)ccn1`, the growth [1] was 78.1%, the growth [2] was 85% and the growth [3] was 74.1%. For the same compound, the growth [4] was 112%, the growth [5] was 85% and the growth [6] was 60.1%. It also gave a growth [7] of 115% and a growth [8] of 96.7%.
With `CCc1ccc(CCC(=O)Nc2ncc(Cc3ccccc3)s2)o1` the growth [1] was 42.5%, the growth [2] was 63.5% and the growth [3] was -54.8% (active). It also gave a growth [4] of 28%, a growth [5] of 18.7% and a growth [6] of 23.4%. For the same compound, the growth [7] was 35.6% and the growth [8] was 18.4%.
In the case of `COc1ccc(/C=C(/c2ccccc2)[N+](=O)[O-])c(OC)c1`, the growth [1] is reported as -6.78% (active), the growth [2] is reported as -17.7% (active) and the growth [3] is reported as -21.6% (active). The growth [4] was -71.3% (active), the growth [5] was 3.58% (active) and the growth [6] was -42.8% (active). The growth [7] was -71.4% (active) and the growth [8] was -32.4% (active).
`O=C(N/N=C/c1cc(Cl)ccc1O)c1ccccc1Nc1ccnc(C(F)(F)F)c1` was tested, and the growth [1] was 8.91% (active), the growth [2] was 18.7% and the growth [3] was 35.2%. The growth [4] was 36.3%, the growth [5] was 20.6% and the growth [6] was 32.2%. For the same compound, the growth [7] was 81.3% and the growth [8] was 34.5%.
`COC(=O)/C=C1/SC(=Nc2ccc([N+](=O)[O-])cc2)N(CCc2c[nH]c3ccc(O)cc23)C1=O` was tested, and the growth [1] was 53.9%, the growth [2] was 25.7% and the growth [3] was 43.1%. For the same compound, the growth [4] was 85.5%, the growth [5] was 30.6% and the growth [6] was 14.6%. It also gave a growth [7] of 20.9% and a growth [8] of 41.7%.
`C=C1C(=O)O[C@H]2[C@H]1CC/C(CNC(=O)c1c[nH]c3ccc(F)cc13)=C\CC[C@@]1(C)O[C@@H]21` was tested, and the growth [1] was -39.6% (active), the growth [2] was 13% and the growth [3] was 3.64% (active). For the same compound, the growth [4] was -48.9% (active), the growth [5] was -26.3% (active) and the growth [6] was -49.1% (active). For the same compound, the growth [7] was -79.3% (active) and the growth [8] was 42.4%.
In the case of `C#COc1cccc(Nc2ncnc3cc(NC(=O)[C@@H](C)Cl)ccc23)c1`, the growth [1] is reported as -1.06% [6.25 µM] (active), the growth [2] is reported as 22.2% [6.25 µM] and the growth [3] is reported as -58.4% [6.25 µM] (active). For the same compound, the growth [4] was 20.4% [6.25 µM], the growth [5] was 11.6% [6.25 µM] and the growth [6] was 9.6% [6.25 µM] (active). It also gave a growth [7] of 15.2% [6.25 µM] and a growth [8] of 14.8% [6.25 µM].
In the case of `O=C(/C=C/c1ccccc1)c1ccc(Nc2nc(Nc3ccc(F)cc3)nc(Nc3ccc(Cl)cc3)n2)cc1`, the growth [1] is reported as 62.1%, the growth [2] is reported as 101% and the growth [3] is reported as 95.7%. For the same compound, the growth [4] was 90.4%, the growth [5] was 30.2% and the growth [6] was 49.6%. For the same compound, the growth [7] was 70.8% and the growth [8] was 91.6%.
Compound `CC1C(/C=N/NC(N)=S)C(C#N)(C#N)C1(C#N)C#N` (stereo not given) has a growth [1] of 84.6%, a growth [2] of 110% and a growth [3] of 98.3%. The growth [4] was 95.8%, the growth [5] was 97.1% and the growth [6] was 105%. It also gave a growth [7] of 105% and a growth [8] of 97%.
In the case of `COc1cc2nc3sc(C(=O)Nc4ccc(C(=O)OC(C)C)cc4)c(C(=O)Nc4ccc(Cl)cc4C)n3c(=O)c2cc1OC`, the growth [1] is reported as 46.5%, the growth [2] is reported as 96.7% and the growth [3] is reported as 76.5%. It also gave a growth [4] of 38.7%, a growth [5] of 52.2% and a growth [6] of 76.3%. For the same compound, the growth [7] was 20.5% and the growth [8] was 52.3%.
`COc1ccc(CCN(CC(=O)N(CC(N)=O)C2CCC[C@@H]2OCc2ccccc2)C(=O)CN(C(=O)CN(CCc2ccc(Cl)cc2)C(=O)CN(C(=O)CN(C)Cc2ccccc2F)[C@H](C)C2CCCCC2)[C@H](C)C2CCCCC2)cc1OC` (stereo not given in full) was tested, and the growth [1] was 27%, the growth [2] was 47.3% and the growth [3] was 26%. The growth [4] was 53.2%, the growth [5] was 14.1% and the growth [6] was 22.4%. The growth [7] was 0.406% (active) and the growth [8] was 20.2%.
Compound `O=C(Nc1ccc(Br)cc1)C1=NCCCCN1` has a growth [1] of 71.3%, a growth [2] of 87.5% and a growth [3] of 75.3%. The growth [4] was 67.3%, the growth [5] was 81% and the growth [6] was 80.2%. The growth [7] was 106% and the growth [8] was 75.6%.
Compound `CC(C)CCN(CCC(C)C)CC(O)c1cc2c(c3ccccc13)CCCC2` (stereo not given) has a growth [1] of 59%, a growth [2] of 103% and a growth [3] of 98.4%. It also gave a growth [4] of 59%, a growth [5] of 78.5% and a growth [6] of 50.5%. It also gave a growth [7] of 30.1% and a growth [8] of 64.6%.
Compound `Cc1ccc(-c2csc(NC(=O)c3ccccc3CN3C(=O)c4ccccc4C3=O)n2)cc1` has a growth [1] of 97.1%, a growth [2] of 91.4% and a growth [3] of 95.3%. The growth [4] was 100%, the growth [5] was 94.3% and the growth [6] was 95.4%. It also gave a growth [7] of 98% and a growth [8] of 100%.
In the case of `CCN(CC)c1ccc(CNc2cc(C)nc3ccccc23)cc1`, the growth [1] is reported as 39%, the growth [2] is reported as 71.6% and the growth [3] is reported as 65.7%. The growth [4] was 76.9%, the growth [5] was 39.2% and the growth [6] was 52.1%. For the same compound, the growth [7] was 42.1% and the growth [8] was 71.9%.
Compound `CN(C)CCCC1(c2ccc(F)cc2)OCc2cc(-c3ccc4cc[nH]c4c3)ccc21` (stereo not given) has a growth [1] of 75.8%, a growth [2] of 87.7% and a growth [3] of 14.7%. For the same compound, the growth [4] was 17.2%, the growth [5] was -4.23% (active) and the growth [6] was -12.2% (active). For the same compound, the growth [7] was -61.6% (active) and the growth [8] was 0.464% (active).
`CN1CCN(C(=O)[C@@]2(C)CC[C@]3(C)CC[C@]4(C)C(=CC[C@@H]5[C@@]6(C)CCC(=O)NC(C)(C)[C@@H]6CC[C@]54C)[C@@H]3C2)CC1` was tested, and the growth [1] was 39.2%, the growth [2] was 45.9% and the growth [3] was 46.1%. The growth [4] was 19.7%, the growth [5] was 45% and the growth [6] was 21.8%. The growth [7] was 49% and the growth [8] was 46.8%.
`O=C1/C(=C/c2ccccn2)NC(=S)N1c1ccccc1Cl` was tested, and the growth [1] was 44.1%, the growth [2] was 83.8% and the growth [3] was 67.4%. It also gave a growth [4] of 37.9%, a growth [5] of 32.9% and a growth [6] of 12.2%. For the same compound, the growth [7] was 85.9% and the growth [8] was 67.4%.
In the case of `O=C(NCc1cccc(CNC(=O)Nc2nc3ccccc3[nH]2)c1)Nc1nc2ccccc2[nH]1`, the growth [1] is reported as 15.9%, the growth [2] is reported as 29.3% and the growth [3] is reported as -74.9% (active). For the same compound, the growth [4] was -41.6% (active), the growth [5] was -43.7% (active) and the growth [6] was -82.4% (active). The growth [7] was 17.9% and the growth [8] was -41.9% (active).
